Source: PubChem BioAssay (EPA / NIEHS)
Activity calls are given as the source filed them. How the source made its calls: active means hit-call score of the fitted dose curve at least 0.9, where 1 is the maximum; inactive means score below 0.9.

Read-out: ABC Transporter (ABCB1), ABCB1 (gene 5243)
Assay: LTEA_HepaRG_ABCB1: Life Technologies and Expression Analysis (LTEA) Assay for ABC Transporter (ABCB1) using HepaRG (AID 2283460)
Details: mRNA level, 48 h; actives raise or lower the signal
Method: LTEA_HepaRG is a cell based, multiplexed-readout assay that uses HepaRG, a human liver cell line, with measurements taken at 48 hours after chemical dosing on a 96-well plate.LTEA_HepaRG_ABCB1 is one of 102 assay component(s) measured in the LTEA HepaRG cell culture assay. It is a marker of Steatosis/NR mediated transport.Data from the assay component LTEA_HepaRG_ABCB1 was analyzed into 1 endpoint. This assay endpoint, LTEA_HepaRG_ABCB1, was analyzed with bidirectional fitting relative to DMSO as the negative control and baseline of activity. Using a type of inducible reporter, measures of mRNA induction for gain or loss-of-signal activity can be used to understand regulation of transcription factor activity. To generalize the intended target to other relatable targets, this assay endpoint is annotated to the transporter intended target family, where the subfamily is ABC transporter.
A total of 1060 chemcials from the ToxCast library were tested in eight-point concentration-response experiments. Cell culture and cytotoxicity assays were conducted at Thermo Fisher Scientific's Custom Services facility (Madison, WI). A single lot of human HepaRG cells (Thermo Fisher Scientific, Frederick, MD) was used for the cell culture experiments. 96-well format collagen type I coated plates of human HepaRG cells were prepared using established methods. Briefly, cryopreserved HepaRG cells were thawed, plated at a density of approximately 100,000 cells/well in HepaRG Thaw, Plate, and General Purpose media (HPRG770, Thermo Fisher Scientific), and incubated for 48 hours. 0.5% DMSO was selected as vehicle control to balance the requisite need of DMSO in HepaRG cultures to maintain differentiation (for example, baseline metabolism, proportions of hepatocytes vs. cholangiocytes), while enabling further hepatic receptor pathway activation (for example, PXR and CAR) in response to chemical exposure. 48 hours after plating, the culture medium was replaced with HepaRG Serum-Free Incudtion Media. Cells were exposed to each test chemical in duplicate and maintained in CO2 incubators for another 48 hours. Chemical plates were thawed to room temperature and 200x concentrations of treatment groups were prepared. 8-point conentration-reponse curves were made with the highest exposure at 100 uM, followed by half-log dilutions, all in 0.5% DMSO. Each test plate contained variouse controls, induction positive controls (1mM phenobarbital), cytotoxicity positive controls ([…] aflatoxin B1), vehicle controls (0.5% DMSO), and total lysis controls (0.5% DMSO). Cell morphology images were taken using an Essen IncuCyte FLR automated microscope, with six 96-well plates imaged in about 24 minutes. Images were captured and exported and JPEG files. Spent culture media was transfered to black-well plates for the LDH assay, and remaining media was sorted at -80 C for later use. Cells were treated with RLT buffer and frozen until shipped for gene expression analysis. Total RNA was isolated from the cell suspension in 75 uL of Buffer RLT (Qiagen, Germantown, MD 20874) by Quintiles/Expression Analysis (Durham, NC) using a custom isolation procedure. Total RNA from each plate well was transferred to a preamplification plate. Fluidigm's 96.96 Dynamic ArrayTM (Fluidigm, Amsterdam, the Netherlands) technology was used for gene expression analyses by quantitative reverse transcription polymerase chain reaction (qRT-PCR, performed by Quintiles/Expression Analysis, Durham, NC)89. Standard TaqManTM Assays (Applied Biosystems/ThermoFisher Scientific, Foster City, CA) were used to assess the expression of 93 genes selected based on their selectivity and sensitivity to important hepatic receptors known to be modulated by environmental chemicals; importance in human hepatocyte functionality; and hepatotoxicity. […]

| SMILES | outcome | AC50 |
| --- | --- | --- |
| CCCCCCCCCCCCCCCCOS(=O)(=O)O | inactive |  |
| Cc1ccc(S(=O)(=O)NC(=O)NN2CCCCCC2)cc1 |  | 20.1 µM (active) |
| CC(C)c1nnc2ccc(-c3ocnc3-c3cc(F)ccc3F)cn12 | inactive |  |
| COS(C)(=O)=O | inactive |  |
| NNC(=O)c1ccncc1 | inactive |  |
| OCC(CO)(CO)CO | inactive |  |
| Nc1ccn([C@@H]2O[C@H](CO)[C@@H](O)[C@@H]2O)c(=O)n1 | inactive |  |
| CCCCCCCCN(C)C | inactive |  |
| OCc1ccccc1 | inactive |  |
| CCCCOC(=O)c1ccccc1 | inactive |  |
| O=C(NO)C1(NS(=O)(=O)c2ccc(Oc3ccc(F)cc3)cc2)CCOCC1 | inactive |  |
| OCCOCCOCCO |  | 0.115 µM (active) |
| COc1cc(C(C)C)c2c(c1)S(=O)(=O)N(COc1cc(=O)n3cccc(OCCN4CCCCC4)c3n1)C2=O |  | 21.3 µM (active) |
| NC(=O)N1c2ccccc2C=Cc2ccccc21 | inactive |  |
| C=CCc1cc(S(=O)(=O)c2ccc(O)c(CC=C)c2)ccc1O |  | 89.1 µM (active) |
| CCCc1ccccc1 | inactive |  |
| Cn1cc[nH]c1=S | inactive |  |
| O=C(O)[C@H](O)[C@@H](O)C(=O)O | inactive |  |
| c1ccc(C(O[C@@H]2CCCN(CCc3ccc4c(c3)OCO4)C2)c2ccccc2)cc1 |  | 83.9 µM (active) |
| c1ccc2ncccc2c1 | inactive |  |

| SMILES | outcome | AC50 |
| --- | --- | --- |
| O=S1(=O)CCCO1 | inactive |  |
| CCOc1ccc2[nH]cc(C(=O)NCc3ccccc3)c(=O)c2n1 | inactive |  |
| CC(C)CCCCCCOC(=O)C1CCCCC1C(=O)OCCCCCCC(C)C (stereo not given) | inactive |  |
| OCCNCCO | inactive |  |
| CCOC(N)=O | inactive |  |
| NC(=O)NN=Cc1ccc([N+](=O)[O-])o1 | inactive |  |
| CCCCC(CC)C(=O)OCCOCCOCCOC(=O)C(CC)CCCC (stereo not given) | inactive |  |
| O=c1[nH]cnc2c1ncn2[C@H]1CC[C@@H](CO)O1 | inactive |  |
| C=CN1CCCC1=O | inactive |  |
| CCCCN1C(=O)[C@@H]([C@H](O)C2CCCCC2)NC(=O)C12CCN(Cc1ccc(Oc3ccc(C(=O)O)cc3)cc1)CC2 |  | 2.24 µM (active) |
| Cc1ncc([C@@H](CCCCCCc2ccc3c(n2)NCCC3)CC(=O)O)cn1 | inactive |  |
| CCCCCCOC(=O)CC(CC(=O)OCCCCCC)(OC(=O)CCC)C(=O)OCCCCCC | inactive |  |
| O=C(O)c1ccc2c(c1)nc(C(=O)NC1CCN(C3CC3)CC1)n2Cc1cc(-c2ccc(Cl)s2)on1 | inactive |  |
| Cn1c(=O)c2[nH]cnc2n(C)c1=O | inactive |  |
| CCCCCCCCCC | inactive |  |
| COCc1nnc(-c2ccc[n+]([O-])c2)n1-c1c(Cl)c(Cl)cc2[nH]c(=O)c(=O)[nH]c12 | inactive |  |
| CCCC(CCC)C(=O)O | inactive |  |
| O=C(O)c1cccc(C[C@@H]2COc3ccc(OCc4nc5cc(F)ccc5s4)cc3[C@@H]2O)c1 | inactive |  |
| O=C1CN(N=Cc2ccc([N+](=O)[O-])o2)C(=O)N1 | inactive |  |
| COc1cc2c(c(OC)c1OC)-c1ccc(OC)c(=O)cc1[C@@H](NC(C)=O)CC2 |  | 0.0797 µM (active) |
